PMC4552634, “A New Set of Chemical Starting Points with Plasmodium falciparum Transmission-Blocking Potential for Antimalarial Drug Discovery” (PLoS ONE, 2015)
Among all 13,000 compounds or so, about 3,200 (25%) showed an effect of 50% or more. The list shows a part of the results.

Tested on: P. falciparum stage V gametocytes
Set-up: BacTiter-Glo ATP luminescence viability of purified stage V gametocytes in 384-well plates, per cent inhibition versus DMSO
Details: 48 h, 5 µM; inhibitor

| Compound | % Inhibition [%] |
| --- | --- |
| O=C(NCc1cccc2ccccc12)c1ccc(CNC2CCN(Cc3ccccc3)CC2)cc1 [TCMDC-140789] | -3.964 |
| COc1cc(C)nc2ccc(NC(=O)c3cc([N+](=O)[O-])cc([N+](=O)[O-])c3)cc12 [TCMDC-139382] | 32.9 |
| Cc1cccc(C(=O)Nc2ccnc(N3CCC(N(C)Cc4cccc(O)c4)CC3)c2)c1 [TCMDC-134963] | 14.15 |
| COc1ccc2nc3cc(Cl)ccc3c(NCCCCNc3c4ccc(Cl)cc4nc4ccc(OC)cc34)c2c1 [TCMDC-138218] | 112.4 |
| C=CC12CCN(CC1)C(C(O)c1ccnc3ccc(OC)cc13)C2 (stereo not drawn) [TCMDC-124047] | -22.19 |
| CCCCN1C(=O)C(c2ccccc2)(c2ccccc2)N=C1N [TCMDC-142007] | 12.88 |
| Cc1ccc(C2CCN(CCCCNC(=O)c3ccc(NC(=O)c4ccc(Cl)cc4)cc3)CC2)c(OCC(F)(F)F)c1 [TCMDC-138572] | -14.71 |
| C[C@@H](CC1CCCCC1)OC(=O)N(C)[C@H]1CCN(C#N)C1 [TCMDC-138501] | 35.73 |
| COc1ccc2c(NN=Cc3ccccc3Cl)cc(C)nc2c1 [TCMDC-142079] | 78.38 |
| COc1ccc2nccc([C@H](O)CN3CCC(NCc4nc5c(F)cccc5[nH]4)CC3)c2c1 [TCMDC-141062] | -21.41 |
| CCN(CCN(C)C)Cc1ccc(-c2ccc(NS(=O)(=O)c3cccc(Cl)c3)cc2)cc1 [TCMDC-136601] | 2.097 |
| Cc1cccc(Nc2nc(NCCCCN)nc3cc[nH]c(=O)c23)c1 [TCMDC-134946] | 47.91 |
| CN1CCN(CCCN(Cc2cccc(-c3ccc(CNCCc4ccccc4)cc3)c2)C(=O)c2cccs2)CC1 [TCMDC-140568] | 106.4 |
| CCN(CC)CCOC(=O)c1ccc(NC(=O)c2cc(-c3ccc(C)cc3)nc3ccccc23)cc1 [TCMDC-124019] | 1.245 |
| CCN1CCC(N(Cc2ccc(-c3ccc(C(F)(F)F)cc3)cc2)C(=O)Cn2c(CCc3cccc(F)c3F)cc(=O)c3c2CCC3)CC1 [TCMDC-141265] | 65.76 |
| O=C(NCCCCCN1CCC(c2c[nH]c3ccccc23)CC1)c1ccc(Cl)c(Cl)c1 [TCMDC-139112] | -15.31 |
| CC(C)N=C(N)NN=Cc1ccc(Cl)c(Cl)c1 [TCMDC-138131] | -38.45 |
| CN(C)c1ccc(CN2CCC(CNC(=O)c3cc(-c4ccccc4Cl)cs3)C2)cc1 (stereo not drawn) [TCMDC-134455] | 49.98 |
| Cc1ccc(C2CC(=O)CC(c3ccccn3)C2[N+](=O)[O-])cc1 (stereo not drawn) [TCMDC-139131] | 6.685 |
| O=C(Cn1c(CCc2cccc(F)c2F)nc(=O)c2ccccc21)N(CCCN1CCCCC1)Cc1ccc(-c2ccc(C(F)(F)F)cc2)cc1 [TCMDC-141053] | 101.4 |
| O=C(Nc1ccc(-c2nc3ccccc3[nH]2)cc1)c1cccc(S(=O)(=O)N2CCCC2)c1 [TCMDC-125262] | -9.526 |

| Compound | % Inhibition [%] |
| --- | --- |
| CC1CN(c2cnn(Cc3cccc(NC(=O)Nc4cccc(C(F)(F)F)c4)c3)c(=O)c2Cl)CC(C)N1 (stereo not drawn) [TCMDC-141933] | -18.84 |
| CC1CCN(c2nc(C(=O)NCCc3ccc(Cl)c(Cl)c3)c(C(C)C)s2)CC1 [TCMDC-134836] | 1.732 |
| CCCCNC(=O)[C@H](CC1CCCCC1)NC(=O)c1ccc(O)c(-c2ccc(Cl)c(Cl)c2)c1 [TCMDC-140841] | 30.41 |
| COCCn1c(-c2cccc(Cl)c2)nn(-c2ccc([N+](=O)[O-])cc2Cl)c1=S [TCMDC-135130] | 91.77 |
| CS(=O)(=O)NCCCNCc1ccc(-c2ccc(-c3nc4ccc(F)cc4[nH]3)s2)cc1 [TCMDC-133084] | 18.31 |
| COc1nc(NCC(C)C)nc(Oc2ccc(=O)n(Cc3ccccc3)n2)n1 [TCMDC-124913] | 48.86 |
| COc1ccc(C(=O)NC(c2ccc(Cl)cc2Cl)c2cc(Cl)c3cccnc3c2O)cc1 (stereo not drawn) [TCMDC-125549] | 15.16 |
| O=C(c1ccc(-c2ccccn2)s1)N1CCc2cc3nccc(N4CCN5CCC[C@H]5C4)c3cc21 [TCMDC-140047] | 34.48 |
| N=C(N)c1ccc(NC(=O)c2cc(Sc3ccc(O)c(C(=O)Nc4ccc(C(=N)N)cc4)c3)ccc2O)cc1 [TCMDC-136287] | -39.81 |
| O=C(COc1cnc2ccccc2n1)Nc1ccccc1Sc1ccc(Cl)cc1 [TCMDC-124892] | 99.33 |
| CCN1C(=O)N(CCC(C)C)C2(CCN(Cc3ccc(OC)cc3O)CC2)C1=O [TCMDC-124587] | 63.13 |
| O=C(O)/C=C/c1cccc(F)c1F [TCMDC-124298] | -5.397 |
| O=c1ccc2ccc(F)c3c2n1CC3CN1CCC(NCc2cccc(-c3ccccc3F)c2)CC1 (stereo not drawn) [TCMDC-134405] | -31.68 |
| CCc1c(C)nc(-n2nc(C)cc2NC(=O)C(CC)c2ccccc2)[nH]c1=O (stereo not drawn) [TCMDC-124935] | 27.05 |
| O=C(Nc1cccc(-c2ccc(-c3nc4ccc(F)cc4[nH]3)cc2)c1)Nc1ccc(Cl)c(Cl)c1 [TCMDC-133280] | -66.79 |
| c1ccc(CN2CCC(NCc3ccccc3-c3ccc(CNC4CCCC4)cc3)CC2)cc1 [TCMDC-140473] | 106.4 |
| Clc1ccc(C2CCN(CCCOc3ccc4c(c3)CCNCC4)CC2)cc1 [TCMDC-141782] | 72 |
| O=C(NC1CCC(N2CCC(O)(c3ccc(F)cc3)CC2)CC1)c1cc2ccccc2[nH]1 (stereo not drawn) [TCMDC-132887] | 9.268 |
| COc1cccc(C(=O)Nc2ccc(Nc3nc(C)cc(N4CCCCC4)n3)cc2)c1OC [TCMDC-124963] | -19.94 |
| CN1CCN(Cc2c(O)ccc3c(=O)c(Oc4ccc(C(C)(C)C)cc4)c(C(F)(F)F)oc23)CC1 [TCMDC-125699] | 17.84 |
| CCOc1cc(C(=O)NCc2cc(Cl)cc(Cl)c2)ccc1-c1nc2ccc(Cl)cc2[nH]1 [TCMDC-140904] | -8.665 |
